According to the supplement of paper PMC10646978:
± gives the standard deviation.

Key:
Settings in all cases: modulator concentration 10 µM
[1] = tested on: RAW-Dual (murine macrophage reporter line); assay: NF-kB reporter (SEAP) activity fold change vs agonist alone; higher = enhanced NF-kB activity
Method in brief: (§1)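 Overnight stimulation with a PRR agonist followed pre-incubation for 1 hour at 37 °C with compound at 10 μM final. This was done in RAW-Dual murine macrophage reporter cells seeded at 50 000 per well in 384-well plates. NF-κB (SEAP, QUANTI-Blue absorbance at 620 nm) and IRF (Lucia luciferase, QUANTI-Luc luminescence) were read from the supernatant. Each reporter's fold change relative to the mean agonist-only control on the same plate was averaged over replicate plates.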

[2] = tested on: RAW-Dual (murine macrophage reporter line); assay: IRF reporter (Lucia luciferase) activity fold change vs agonist alone; higher = enhanced IRF activity
Method in brief: as §1

[3] = tested on: RAW-Dual (murine macrophage reporter line); assay: viability score (confluency relative to resting cells, overnight) (fraction); higher = more viable, active = viable (0.7 or more)
Method in brief: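 RAW-Dual macrophages in 384-well plates were exposed overnight to compound at 10 μM final. Confluency was imaged with IncuCyte, and two confluency masks were generated with IncuCyte software over all imaged wells. The viability score is confluency expressed relative to resting cells. Compounds were called viable if both masks exceeded 70% of resting cells.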

[4] = agonist: CpG ODN 1826 0.5 ug/mL

SMILES | NF-kB reporter [1, 4] | NF-kB reporter ([1]; agonist: LPS 0.1 ug/mL) | NF-kB reporter ([1]; agonist: MPLA […]) | IRF reporter ([2]; agonist: 3'3'-cGAMP 10 ug/mL) | IRF reporter ([2]; agonist: LPS 0.1 ug/mL) | IRF reporter ([2]; agonist: MPLA […]) | viability score [3]
O=C(O)c1cc(Nc2ccnc3cc(Cl)ccc23)ccc1O | 1.04 ± 0.082 | 1.02 ± 0.088 | 0.932 ± 0.044 | 0.963 ± 0.05 | 1.02 ± 0.056 | 0.96 ± 0.18 | 1 (active)
CC(C)NCC(O)COc1cccc2ccccc12 (configuration not stated) [Prestw-1075] | 1.02 ± 0.064 | 0.92 ± 0.11 | 1.05 ± 0.043 | 0.896 ± 0.032 | 0.929 ± 0.071 | 0.918 ± 0.09 | 0.985 (active)
CNC(=O)c1ccccc1Sc1ccc2c(/C=C/c3ccccn3)n[nH]c2c1 | 0.626 ± 0.11 | 0.729 ± 0.25 | 0.813 ± 0.061 | 0.0229 ± 0.0024 | 0.485 ± 0.12 | 0.259 ± 0.048 | 0.897 (active)
CC(NC(=O)C1CCN(S(=O)(=O)N2CCCC2)CC1)c1ccc(F)cc1 (configuration not stated) | 1.08 ± 0.054 | 1.05 ± 0.082 | 0.928 ± 0.041 | 0.953 ± 0.051 | 1.25 ± 0.085 | 1.09 ± 0.15 | 0.992 (active)
COC(=O)C1C(=O)C(=CNc2ccccc2C)C(=O)CC1(C)C (configuration not stated) | 1.07 ± 0.092 | 1.02 ± 0.075 | 1.03 ± 0.1 | 0.993 ± 0.049 | 1.12 ± 0.34 | 1.08 ± 0.2 | 1.03 (active)
O=C(O)C(=O)O.c1ccc(SCCc2ccncc2)cc1 | 1.06 ± 0.12 | 1.04 ± 0.076 | 1 ± 0.056 | 1.05 ± 0.24 | 1.07 ± 0.09 | 1.19 ± 0.17 | 1 (active)
C[C@@H]1CCN(C(=O)CC#N)C[C@@H]1N(C)c1ncnc2[nH]ccc12 | 1.14 ± 0.15 | 0.694 ± 0.24 | 0.824 ± 0.064 | 0.337 ± 0.022 | 0.473 ± 0.098 | 0.654 ± 0.082 | 0.992 (active)
CCCCS(=O)(=O)N[C@@H](Cc1ccc(OCCCCC2CCNCC2)cc1)C(=O)O.Cl.O | 1.2 ± 0.34 | 1.05 ± 0.057 | 0.987 ± 0.075 | 0.907 ± 0.035 | 1.14 ± 0.23 | 1.26 ± 0.12 | 0.99 (active)
NC(=O)OCC(COC(N)=O)c1ccccc1 | 1.06 ± 0.079 | 1.02 ± 0.05 | 1.04 ± 0.095 | 1.16 ± 0.26 | 0.945 ± 0.062 | 0.94 ± 0.11 | 1 (active)
CC1=C(C(=O)Nc2cccc(C)n2)C(c2ccsc2)C2=C(CC(C)(C)CC2=O)N1 (configuration not stated) | 1.04 ± 0.16 | 1.02 ± 0.057 | 0.996 ± 0.059 | 0.954 ± 0.04 | 1.2 ± 0.086 | 0.979 ± 0.12 | 1.01 (active)
CC1=NN(C(=O)OC(C)(C)C)C(O)(c2ccncc2)C1 (configuration not stated) | 1.03 ± 0.084 | 1.01 ± 0.1 | 0.886 ± 0.084 | 0.979 ± 0.081 | 1.14 ± 0.14 | 1.22 ± 0.2 | 1.03 (active)
O=c1[nH]c2ccccc2n1CCN1CCN(c2cccc(C(F)(F)F)c2)CC1 | 0.278 ± 0.037 | 0.403 ± 0.097 | 0.448 ± 0.028 | 0.953 ± 0.034 | 1.24 ± 0.34 | 1.51 ± 0.2 | 0.915 (active)
C=CCNC(=O)c1cccc(Br)c1 | 0.781 ± 0.061 | 0.962 ± 0.18 | 0.982 ± 0.097 | 0.933 ± 0.044 | 1.11 ± 0.19 | 1.09 ± 0.24 | 1.03 (active)
O=S1(=O)CCC(NCc2ccccc2C(F)(F)F)C1 (configuration not stated) | 0.997 ± 0.095 | 1.13 ± 0.11 | 0.978 ± 0.08 | 1.02 ± 0.071 | 1.03 ± 0.092 | 1.04 ± 0.32 | 1 (active)
Cn1nccc1-c1ccc(CNC(=O)c2cc(Br)cs2)cn1 | 1.02 ± 0.082 | 0.974 ± 0.078 | 1.16 ± 0.12 | 1.03 ± 0.032 | 1.35 ± 0.17 | 1.53 ± 0.23 | 1 (active)
NC(=NOC(=O)C(c1ccccc1)C1CCCC1)c1ccccn1 (configuration not stated) | 0.796 ± 0.062 | 0.857 ± 0.055 | 1.06 ± 0.1 | 0.613 ± 0.042 | 1.38 ± 0.083 | 1.62 ± 0.15 | 0.982 (active)
Brc1ccc(-c2cc(-c3ccccc3)nc(N3CCOCC3)n2)cc1 | 0.81 ± 0.087 | 0.995 ± 0.11 | 1.12 ± 0.13 | 0.977 ± 0.059 | 1.35 ± 0.25 | 1.59 ± 0.38 | 1.01 (active)
Cc1cc(C(=O)Nc2ccccc2S(C)(=O)=O)no1 | 1.17 ± 0.069 | 1.04 ± 0.08 | 0.992 ± 0.055 | 0.995 ± 0.056 | 1.04 ± 0.05 | 1.06 ± 0.15 | 1 (active)
CC1CCc2nc(NC(=O)C3CCCN3S(C)(=O)=O)sc2C1 (configuration not stated) | 0.812 ± 0.037 | 1.03 ± 0.082 | 1.08 ± 0.057 | 0.983 ± 0.045 | 1.35 ± 0.27 | 1.44 ± 0.48 | 0.964 (active)
Nc1nc(=O)[nH]cc1F | 0.84 ± 0.12 | 1.07 ± 0.085 | 1.08 ± 0.11 | 1.02 ± 0.049 | 1.23 ± 0.071 | 1.33 ± 0.11 | 1.01 (active)
CC(C(=O)O)c1ccc2c(c1)Cc1cccnc1O2 (configuration not stated) | 1.29 ± 0.17 | 1.41 ± 0.38 | 1.1 ± 0.1 | 0.966 ± 0.03 | 1.55 ± 0.28 | 1.15 ± 0.14 | 0.985 (active)
COc1c(Cl)ccc(Cl)c1C(=O)NCc1ccccc1 | 0.812 ± 0.13 | 1.01 ± 0.12 | 1.06 ± 0.11 | 1.15 ± 0.03 | 1.25 ± 0.14 | 1.33 ± 0.25 | 1 (active)
C=CCn1c(SCC(=O)NCCN2CCOCC2)nc2sc3c(c2c1=O)CCC3 | 0.99 ± 0.079 | 1.05 ± 0.069 | 0.852 ± 0.068 | 1.02 ± 0.081 | 1.48 ± 0.11 | 0.984 ± 0.083 | 1.01 (active)
Cc1ccn2c(-c3csc(NCc4ccccc4)n3)c(C)nc2c1 | 0.787 ± 0.061 | 1.03 ± 0.048 | 1.19 ± 0.15 | 0.442 ± 0.05 | 1.38 ± 0.082 | 1.46 ± 0.12 | 1.01 (active)
CSc1cc(C=NO)c(SC)s1 | 0.874 ± 0.08 | 0.799 ± 0.1 | 0.886 ± 0.085 | 0.713 ± 0.043 | 0.975 ± 0.15 | 1.01 ± 0.27 | 0.285 (inactive)
C=CC(C)(O)CCC=C(C)C (configuration not stated) | 0.988 ± 0.085 | 0.841 ± 0.062 | 0.999 ± 0.11 | 1.01 ± 0.038 | 1.22 ± 0.16 | 1.34 ± 0.28 | 1.03 (active)
